Among all 360,000 compounds or so, about 10,000 (2.8%) were called active. Not shown: some 4% with an inconclusive outcome. Many of the other results were omitted from the sample, so actives are more common in it than they were. A number with no mark means an inactive call. The call rests on the fitted dose curve; in most records, active means well fitted inhibition curve with a large enough effect; inconclusive means small, poorly fitted or top-dose-only effect; inactive means flat fitted curve, though single readings scatter.
The molecules below were run against Serine/threonine-protein kinase PLK1 (Homo sapiens) (UniProt P53350) (assay: qHTS for Inhibitors of PLK1-PDB (polo-like kinase 1 - polo-box domain): Primary Screen). Settings: Plk1 PBD binding of FITC phosphopeptide, fluorescence polarization.
Sequence of Serine/threonine-protein kinase PLK1 (Homo sapiens) (P53350 whole entry, looked up, the tested form may be a part): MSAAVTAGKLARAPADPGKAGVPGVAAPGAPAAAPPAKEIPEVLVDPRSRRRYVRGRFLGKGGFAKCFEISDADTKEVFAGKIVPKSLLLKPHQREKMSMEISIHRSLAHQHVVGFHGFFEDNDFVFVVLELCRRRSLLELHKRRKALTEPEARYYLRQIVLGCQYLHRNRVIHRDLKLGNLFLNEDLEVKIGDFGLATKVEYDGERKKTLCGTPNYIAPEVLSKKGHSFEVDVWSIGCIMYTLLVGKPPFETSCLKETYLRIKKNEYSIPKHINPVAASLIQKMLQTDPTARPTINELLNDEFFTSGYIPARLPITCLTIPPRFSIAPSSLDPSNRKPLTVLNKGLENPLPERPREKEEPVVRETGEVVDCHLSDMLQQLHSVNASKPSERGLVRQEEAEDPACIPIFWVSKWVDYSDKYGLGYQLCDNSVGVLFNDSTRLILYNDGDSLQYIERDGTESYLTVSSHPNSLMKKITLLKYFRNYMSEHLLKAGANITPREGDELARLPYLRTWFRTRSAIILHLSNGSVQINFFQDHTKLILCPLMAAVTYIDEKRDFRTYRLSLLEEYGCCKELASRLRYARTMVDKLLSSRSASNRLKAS
Further: nearly all actives have a fitted effect of over 65% in size.
On the % scale 0 is the no-effect control and ±100 the full control effect; potency means the concentration at half of the fitted maximal effect.
Wherever max response, negative = inhibition is given: series mostly up to about 57 µM.

| SMILES | max response, negative = inhibition [%] | Potency |
| --- | --- | --- |
| CN(Cc1cn(Cc2ccc(C(F)(F)F)cc2)nn1)C1CN(Cc2cn(Cc3ccc(C(F)(F)F)cc3)nn2)S(=O)(=O)C1 (configuration not stated) | -2.76 |  |
| CC(C)(C)S(=O)N1Cc2cc(C(=O)NCCCN3CCOCC3)nc(-c3cccc(-c4cc5ccccc5o4)c3)c2[C@H]1CCO (some centres not stated) | -5.28 |  |
| COc1ccc(C(NC(=O)C2CCN(CCCc3ccccc3)CC2)c2cccs2)cc1 (configuration not stated) | -15.3 |  |
| O=C(NCc1ccccc1)c1ccc(S(=O)(=O)Nc2cccc(C(F)(F)F)c2)cc1 | -14.9 |  |
| Cc1ccc(C(=O)N2CC(=O)Nc3ccc(F)cc3C2c2ccc(F)cc2)cc1 (configuration not stated) | 1.6 |  |
| O=C(NCCN1CCOCC1)C1CCN(S(=O)(=O)c2ccccc2)CC1 | 1.1 |  |
| COCc1[nH]nc2c1C(C1C=CCCC1)C(C#N)=C(N)O2 (configuration not stated) | -8.66 |  |
| N#Cc1ccccc1-n1c(N)c(C(=O)N2CCCC2)sc1=S |  | 4.23 µM (active) |
| O=C1CCCc2nn(-c3ccccc3)nc21 | -8.07 |  |
| CCOC(=O)C1(C)CCCN(C(=O)c2ccc(F)c(Cl)c2)C1 (configuration not stated) | -9.56 |  |
| CC(Oc1cccc(NC(=O)c2cccs2)c1)C(=O)c1ccccc1 (configuration not stated) | -3.5 |  |
| CCOc1cc(/C=N/n2cnnc2)c(Br)cc1O | -5.37 |  |
| CSc1ccc(CNC(=O)C2(C)CCCN2C)cc1 (configuration not stated) | -4.46 |  |
| O=S(=O)(NCc1ccccc1)c1ccc(S(=O)(=O)N2CCCC2)cc1 |  | 26.7 µM (active) |
| COc1ccnc2c1c(=O)n(Cc1cccc(F)c1)c(=O)n2C | -8.75 |  |
| Cc1ccccc1NC(=O)CSC(=O)c1ccccc1 |  | 10.6 µM (active) |
| CCC(C)CN1C(=O)CN(S(C)(=O)=O)CC1(C)C(=O)Nc1ccc2c(c1)OCCO2 (configuration not stated) | -14.3 |  |
| CC(=O)N1C[C@@H](CO)[C@@H](N(C)C(=O)c2ccco2)C[C@H]1c1ccccc1 | -12.5 |  |
| CCOc1ccc(S(=O)(=O)NCCC(=O)NNC(=O)c2ccc(F)cc2)cc1 | -14.6 |  |

| SMILES | max response, negative = inhibition [%] | Potency |
| --- | --- | --- |
| COc1ccccc1N1CCN(c2ncnc3sc(C)c(-c4ccccc4)c23)CC1 | 8.83 |  |
| O=C(Oc1ccc(C(=S)N2CCOCC2)cc1)c1ccc(F)cc1 |  | 21.2 µM (active) |
| CCNCCC(=O)N1c2ccccc2Sc2ccc(NC(=O)OCC)cc21 | 4.19 |  |
| CCOC(=O)c1c(-n2cnnn2)sc(C)c1C |  | 26.7 µM (active) |
| Cc1ccc(S(=O)(=O)N2CCC(=O)N([C@H](COCc3ccccc3)C(C)C)CC2)cc1 | -7.98 |  |
| CC(C)OC(=O)CC(=O)CC(O)c1cccc([N+](=O)[O-])c1 (configuration not stated) | -7.74 |  |
| CCn1cc(CCC(=O)NCc2ccc(F)cc2)c2ccccc21 |  | 23.8 µM (active) |
| Clc1ccccc1CSc1nnc(-c2ccco2)c(-c2ccco2)n1 |  | 13.4 µM (active) |
| COc1ccc(N2c3ccccc3CN(Cc3ccccc3)[C@@H](C)[C@H]2Cc2ccc(-c3ccccc3)cc2)cc1 | 3.32 |  |
| Cc1ccc(-c2nc3c(C)cc(Br)cn3c2Cc2ccccc2)cc1 | -13.2 |  |
| O=C(NC1CCCC1)C1c2ccccc2OCC(=O)N1Cc1ccccc1 (configuration not stated) | -5.56 |  |
| CCN(CC)CCN(C(=O)c1ccc2c(c1)CCCC2)c1nc2c(OC)cccc2s1 | -2.72 |  |
| O=C(/C=C/NNC(=O)c1cccc(Br)c1)c1ccccc1 | -5.78 |  |
| O=C(CSc1nc2ccccc2o1)N/N=C/c1ccccc1C(=O)O |  | 26.7 µM (active) |
| Nc1nc2c(ncn2[C@@H]2O[C@H](CNS(=O)(=O)N3CCc4ccccc4C3)[C@@H](O)[C@H]2O)c(=O)[nH]1 | -3.21 |  |
| O=c1cc(CN2CCCCCCC2)c2c(ccc3ccccc32)o1 | -3.34 |  |
| Cc1cnc(C(=O)N2CCCC(C(=O)c3ccc(C(F)(F)F)cc3)C2)cn1 (configuration not stated) | 6.24 |  |
| CCc1nc2c(OCc3cccc(OC)c3)cccn2c1N(C)C(=O)C(C)C | -12 |  |
| Cc1ccc(F)c(S(=O)(=O)NC(=O)C2(C)CCN2C(=O)c2ccco2)c1 (configuration not stated) | -2.63 |  |

| SMILES | max response, negative = inhibition [%] | Potency |
| --- | --- | --- |
| COc1ccccc1OCCOc1ccc(/C=C2\C(=N)N3N=C(C)SC3=NC2=O)cc1 | -15.8 |  |
| CCCS(=O)(=O)C(=C1Nc2ccccc2N1)S(=O)(=O)CCC | -1.93 |  |
| CCN(CC)S(=O)(=O)c1cccc(-c2n[nH]c(=S)n2/N=C/c2ccc(C(=O)OC)cc2)c1 |  | 10.6 µM (active) |
| CC1(Oc2cccc(F)c2)CCN(Cc2ccccc2OC(F)F)C1 (configuration not stated) | -10.6 |  |
| CC1=C(C(=O)N(C(C)C)C(C)C)CC(CC(=O)NCCCCc2ccccc2)C(=O)N1CCC1=CCCCC1 (configuration not stated) | 1.49 |  |
| COc1ccc(N2C(=O)CNC2=S)cc1 | 0.339 |  |
| CC(C)C1Cc2[nH][nH]c(=O)c2C(c2ccc(Cl)cc2)O1 (configuration not stated) | -26.3 |  |
| Cc1c(C)c2ccc(OCC(=O)N3CCN(c4cccc(Cl)c4)CC3)cc2oc1=O | -4.22 |  |
| Cc1ccc(S(=O)(=O)/N=C(/Nc2ccc3[nH]c(=O)[nH]c3c2)c2ccccc2)cc1 | -15.4 |  |
| Cc1csc(=O)n1CCC(=O)OCC(=O)Nc1ccc(N2CCOCC2)cc1 | 1 |  |
| C=CCC(NC(=O)Cc1ccccc1)C(=O)NCCC (configuration not stated) | -11.6 |  |
| O=C(Cn1cnc2c(OCc3ccccc3)ncnc21)NCc1nc2ccccc2[nH]1 |  | 21.2 µM (active) |
| CCc1nc2ccc(C(=O)Nc3cc(-c4ccccc4)ccc3OC)cn2c1N(CC)CC(=O)N(C)C | -4.06 |  |
| COC(=O)[C@]12CCCCC=C1N(CCC1=CCCCC1)C(=O)[C@H](CC(=O)N1CCSCC1)C2 | -4.1 |  |
| CCCNC(=O)C1(C)CCN(C(=O)c2ccccc2OC(F)(F)F)C1 (configuration not stated) | 1.6 |  |
| Cc1cc2nc(-c3ccc(F)cc3)c(Cc3ccsc3)n2c(C)c1Br | -4.34 |  |
| O=S1(=O)CC(N2CCN(Cc3ccccc3F)CC2)CN1Cc1cn(Cc2cccc(C(F)(F)F)c2)nn1 (configuration not stated) | -2.54 |  |
| O=C(c1cc(C2CCCCN2S(=O)(=O)c2ccccc2)on1)N1CCOCC1 (configuration not stated) | 3.83 |  |
| c1cc(-c2ccc3[nH]ccc3c2)n2ccnc2c1 | -9 |  |
